Data from the supplement of paper PMC10849652.
The full data set covers some 7,900 targets. This sample favours those with a hit. About 0.6% of all pairs of compound and target were hits. Unmarked numbers belong to inactive results.

Legend:
Test in all cases: log2 fold change, soluble protein after heating vs DMSO (PISA); higher = thermal stabilisation; K562 cells, 10 uM, 30 min; active = over 0.2 and 3.5 SD of the protein, either way, in both replicates (recomputed)
epoxomicin = compound: CC[C@H](C)[C@@H](C(=O)N[C@@H]([C@@H](C)O)C(=O)N[C@@H](CC(C)C)C(=O)[C@]1(CO1)C)NC(=O)[C@H]([C@@H](C)CC)N(C)C(=O)C [epoxomicin]
Method in brief: (§1)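 Values are thermal stability changes relative to control samples and are taken from duplicates. They are stated as log2 fold changes. Before quantification by TMTpro 16plex LC-MS/MS with equalised channel sums, K562 cells at 2×10^6 cells/mL were treated with 10 μM compound for 30 min, heated in aliquots for 3 min across 48°C-58°C, pooled, extracted in PBS with 0.5% NP-40 at 4°C, and centrifuged at 21,000xg for 90 min to give the soluble supernatant.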

[1] = compound: CN(C)CC(=O)Nc1ccc2[nH]c(=O)c3ccccc3c2c1
Method in brief: as §1

rosiglitazone = compound: CN(CCOC1=CC=C(C=C1)C[C@H]2C(=O)NC(=O)S2)C3=CC=CC=N3 (racemic) [rosiglitazone]
Method in brief: as §1

[2] = compound: CN1C2=C(C3=C1C(=O)N(N=C3)CC4=CC(=CC=C4)N)SC(=C2)S(=O)C
Method in brief: as §1

saracatinib = compound: CN1CCN(CCOc2cc(OC3CCOCC3)c3c(Nc4c(Cl)ccc5c4OCO5)ncnc3c2)CC1 [saracatinib]
Method in brief: as §1

alvocidib = compound: CN1CC[C@H](c2c(O)cc(O)c3c(=O)cc(-c4ccccc4Cl)oc23)[C@H](O)C1 [alvocidib]
Method in brief: as §1

defactinib = compound: CNC(=O)c1ccc(Nc2ncc(C(F)(F)F)c(NCc3nccnc3N(C)S(C)(=O)=O)n2)cc1 [defactinib]
Method in brief: as §1

[3] = compound: CNc1nc(-c2ccc3c(N)n[nH]c3c2)cc(N2C[C@@H](C(=O)NC3CCCCC3)CC[C@H]2C)n1
Method in brief: as §1

[4] = compound: COC(=O)[C@H](CCSC)NC(=O)C1=C(C=C(C=C1)NC[C@H](CS)N)C2=CC=CC=C2
Method in brief: as §1

volasertib = compound: CC[C@@H]1C(=O)N(C)c2cnc(Nc3ccc(C(=O)N[C@H]4CC[C@H](N5CCN(CC6CC6)CC5)CC4)cc3OC)nc2N1C(C)C [volasertib]
Method in brief: as §1

[5] = compound: CCn1c(C(=O)N(C2CC2)C2CC2)cc2c3c(ncn3C)c(Nc3cc(C)n(C)n3)nc21
Method in brief: as §1

[6] = compound: CNC(=O)C1=CC=CC=C1NC2=NC(=NC=C2Cl)NC3=C(C=C(C=C3)N4CCOCC4)OC
Method in brief: as §1

[7] = compound: CC[C@H](C)N1C=C(C2=C(C=C(C=C21)C3=CN=C(C=C3)N4CCNCC4)C(=O)NCC5=C(C=C(NC5=O)C)C)C
Method in brief: as §1

[8] = compound: CCn1cc(-c2ccnc3[nH]c(-c4cccc(CN(C)C)c4)cc23)c(-c2ccc(NC(=O)N(C)C)cc2)n1
Method in brief: as §1

[9] = compound: CN1CCC(CNc2ccc3ncc(-c4cccc(OC(F)(F)F)c4)n3n2)CC1
Method in brief: as §1

sotrastaurin = compound: CN1CCN(c2nc(C3=C(c4c[nH]c5ccccc45)C(=O)NC3=O)c3ccccc3n2)CC1 [sotrastaurin]
Method in brief: as §1

Tubastatin A = compound: CN1CCc2c(c3ccccc3n2Cc2ccc(C(=O)NO)cc2)C1 [Tubastatin A]
Method in brief: as §1

[10] = compound: CC[C@@H]1C(=O)N(C)c2cnc(Nc3ccc(C(=O)NC4CCN(C)CC4)cc3OC)nc2N1C1CCCC1
Method in brief: as §1

rucaparib = compound: CNCc1ccc(-c2[nH]c3cc(F)cc4c3c2CCNC4=O)cc1 [rucaparib]
Method in brief: as §1

encorafenib = compound: COC(=O)N[C@@H](C)CNc1nccc(-c2cn(C(C)C)nc2-c2cc(Cl)cc(NS(C)(=O)=O)c2F)n1 [encorafenib]
Method in brief: as §1

Sequence of UniProt Q16531 (Q16531 whole entry, looked up): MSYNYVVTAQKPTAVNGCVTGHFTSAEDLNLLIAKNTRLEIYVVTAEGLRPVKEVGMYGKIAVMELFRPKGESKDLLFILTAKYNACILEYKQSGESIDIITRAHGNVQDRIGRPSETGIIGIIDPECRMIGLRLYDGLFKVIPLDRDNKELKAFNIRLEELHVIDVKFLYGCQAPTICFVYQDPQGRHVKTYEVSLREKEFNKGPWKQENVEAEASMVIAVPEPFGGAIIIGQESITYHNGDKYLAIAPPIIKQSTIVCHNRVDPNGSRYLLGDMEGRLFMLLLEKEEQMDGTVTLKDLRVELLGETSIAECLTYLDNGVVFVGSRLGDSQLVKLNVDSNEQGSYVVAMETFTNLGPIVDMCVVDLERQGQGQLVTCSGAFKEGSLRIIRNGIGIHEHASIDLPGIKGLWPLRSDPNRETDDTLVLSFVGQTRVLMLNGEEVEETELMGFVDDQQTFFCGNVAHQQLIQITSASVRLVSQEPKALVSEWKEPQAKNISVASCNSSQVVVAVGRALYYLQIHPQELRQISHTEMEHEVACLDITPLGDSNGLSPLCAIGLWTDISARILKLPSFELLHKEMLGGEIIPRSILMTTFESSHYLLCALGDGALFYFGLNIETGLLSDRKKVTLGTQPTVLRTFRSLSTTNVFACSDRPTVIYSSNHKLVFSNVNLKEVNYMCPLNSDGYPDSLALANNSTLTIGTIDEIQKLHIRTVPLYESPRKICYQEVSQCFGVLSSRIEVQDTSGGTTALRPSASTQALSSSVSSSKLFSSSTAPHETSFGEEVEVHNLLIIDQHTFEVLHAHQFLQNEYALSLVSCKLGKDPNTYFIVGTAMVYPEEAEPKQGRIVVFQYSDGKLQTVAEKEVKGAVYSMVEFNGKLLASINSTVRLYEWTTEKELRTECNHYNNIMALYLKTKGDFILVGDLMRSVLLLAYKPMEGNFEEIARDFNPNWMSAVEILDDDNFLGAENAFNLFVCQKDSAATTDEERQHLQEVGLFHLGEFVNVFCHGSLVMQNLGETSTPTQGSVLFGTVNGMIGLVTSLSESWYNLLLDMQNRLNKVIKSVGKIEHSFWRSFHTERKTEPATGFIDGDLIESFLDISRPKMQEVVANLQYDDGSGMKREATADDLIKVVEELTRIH
Sequence of UniProt Q8TEH3 (Q8TEH3 whole entry, looked up): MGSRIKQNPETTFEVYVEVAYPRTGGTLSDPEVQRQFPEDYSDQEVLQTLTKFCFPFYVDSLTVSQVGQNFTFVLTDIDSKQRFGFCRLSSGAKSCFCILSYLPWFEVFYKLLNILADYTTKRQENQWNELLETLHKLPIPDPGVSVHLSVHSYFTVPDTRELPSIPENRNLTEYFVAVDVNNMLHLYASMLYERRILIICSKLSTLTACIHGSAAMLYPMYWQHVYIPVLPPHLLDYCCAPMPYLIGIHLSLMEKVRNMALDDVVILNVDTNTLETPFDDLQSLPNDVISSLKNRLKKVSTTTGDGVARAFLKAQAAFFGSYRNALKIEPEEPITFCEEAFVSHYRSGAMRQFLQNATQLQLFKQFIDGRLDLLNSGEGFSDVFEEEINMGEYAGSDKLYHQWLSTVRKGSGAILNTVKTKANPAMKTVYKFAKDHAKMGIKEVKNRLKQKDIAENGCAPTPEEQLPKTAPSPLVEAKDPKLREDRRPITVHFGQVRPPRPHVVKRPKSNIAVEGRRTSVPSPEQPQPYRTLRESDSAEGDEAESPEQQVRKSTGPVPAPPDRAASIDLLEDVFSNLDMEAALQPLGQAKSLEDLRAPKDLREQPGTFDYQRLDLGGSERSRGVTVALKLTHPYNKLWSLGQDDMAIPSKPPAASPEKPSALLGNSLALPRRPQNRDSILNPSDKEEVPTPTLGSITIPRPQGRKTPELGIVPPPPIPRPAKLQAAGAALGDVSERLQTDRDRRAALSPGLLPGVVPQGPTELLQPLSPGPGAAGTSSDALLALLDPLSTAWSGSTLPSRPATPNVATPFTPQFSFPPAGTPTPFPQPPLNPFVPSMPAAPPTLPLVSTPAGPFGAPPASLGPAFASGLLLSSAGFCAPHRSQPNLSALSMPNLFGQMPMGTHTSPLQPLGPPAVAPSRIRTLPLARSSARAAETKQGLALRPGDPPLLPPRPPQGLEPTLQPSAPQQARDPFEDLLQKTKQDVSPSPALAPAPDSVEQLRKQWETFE
Sequence of UniProt P50548 (P50548 whole entry, looked up): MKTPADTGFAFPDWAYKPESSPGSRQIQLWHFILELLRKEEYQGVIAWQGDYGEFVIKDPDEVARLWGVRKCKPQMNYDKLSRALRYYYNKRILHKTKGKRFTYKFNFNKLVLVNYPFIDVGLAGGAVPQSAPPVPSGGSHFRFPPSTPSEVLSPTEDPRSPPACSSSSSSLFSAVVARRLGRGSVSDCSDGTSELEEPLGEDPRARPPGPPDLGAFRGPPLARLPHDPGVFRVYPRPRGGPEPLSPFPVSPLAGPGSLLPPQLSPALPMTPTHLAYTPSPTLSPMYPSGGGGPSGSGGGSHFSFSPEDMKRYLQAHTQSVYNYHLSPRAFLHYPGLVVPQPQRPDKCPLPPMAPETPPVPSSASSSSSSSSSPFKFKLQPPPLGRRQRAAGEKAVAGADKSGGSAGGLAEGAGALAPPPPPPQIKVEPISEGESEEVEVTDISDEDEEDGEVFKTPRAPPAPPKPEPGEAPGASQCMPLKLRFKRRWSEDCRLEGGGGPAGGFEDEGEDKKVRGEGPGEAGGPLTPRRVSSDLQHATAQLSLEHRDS
Sequence of UniProt Q4LDG9 (Q4LDG9 whole entry, looked up): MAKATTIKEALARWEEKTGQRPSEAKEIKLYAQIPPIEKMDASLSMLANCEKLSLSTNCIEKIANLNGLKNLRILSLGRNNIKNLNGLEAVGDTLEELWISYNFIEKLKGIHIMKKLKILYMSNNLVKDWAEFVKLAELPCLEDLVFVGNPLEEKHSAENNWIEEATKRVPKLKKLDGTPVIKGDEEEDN
Sequence of UniProt Q6UX07 (Q6UX07 whole entry, looked up): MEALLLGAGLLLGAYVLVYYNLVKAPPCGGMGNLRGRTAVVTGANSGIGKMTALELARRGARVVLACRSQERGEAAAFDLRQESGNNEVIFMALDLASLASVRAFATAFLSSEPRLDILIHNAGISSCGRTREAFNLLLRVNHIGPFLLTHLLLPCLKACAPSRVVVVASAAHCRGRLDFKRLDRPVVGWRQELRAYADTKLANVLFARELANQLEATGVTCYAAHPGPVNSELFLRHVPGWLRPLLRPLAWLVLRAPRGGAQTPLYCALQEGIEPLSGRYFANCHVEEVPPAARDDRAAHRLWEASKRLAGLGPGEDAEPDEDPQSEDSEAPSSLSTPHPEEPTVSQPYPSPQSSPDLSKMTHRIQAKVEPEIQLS
Sequence of UniProt P18146 (P18146 whole entry, looked up): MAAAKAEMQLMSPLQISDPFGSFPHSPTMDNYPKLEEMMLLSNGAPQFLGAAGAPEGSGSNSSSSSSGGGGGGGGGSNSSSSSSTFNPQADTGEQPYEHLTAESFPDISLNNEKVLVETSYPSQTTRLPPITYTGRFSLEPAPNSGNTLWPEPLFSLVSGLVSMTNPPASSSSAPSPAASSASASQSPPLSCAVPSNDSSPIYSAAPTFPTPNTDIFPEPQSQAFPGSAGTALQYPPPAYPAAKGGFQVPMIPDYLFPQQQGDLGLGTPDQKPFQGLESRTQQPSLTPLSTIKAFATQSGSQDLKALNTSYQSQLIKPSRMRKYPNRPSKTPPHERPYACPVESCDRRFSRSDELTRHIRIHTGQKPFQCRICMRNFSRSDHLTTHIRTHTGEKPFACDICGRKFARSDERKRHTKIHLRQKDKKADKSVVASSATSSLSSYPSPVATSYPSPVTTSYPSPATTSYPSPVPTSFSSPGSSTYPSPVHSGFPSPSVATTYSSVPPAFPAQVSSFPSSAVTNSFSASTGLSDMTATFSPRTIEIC
Sequence of UniProt Q96C92 (Q96C92 whole entry, looked up): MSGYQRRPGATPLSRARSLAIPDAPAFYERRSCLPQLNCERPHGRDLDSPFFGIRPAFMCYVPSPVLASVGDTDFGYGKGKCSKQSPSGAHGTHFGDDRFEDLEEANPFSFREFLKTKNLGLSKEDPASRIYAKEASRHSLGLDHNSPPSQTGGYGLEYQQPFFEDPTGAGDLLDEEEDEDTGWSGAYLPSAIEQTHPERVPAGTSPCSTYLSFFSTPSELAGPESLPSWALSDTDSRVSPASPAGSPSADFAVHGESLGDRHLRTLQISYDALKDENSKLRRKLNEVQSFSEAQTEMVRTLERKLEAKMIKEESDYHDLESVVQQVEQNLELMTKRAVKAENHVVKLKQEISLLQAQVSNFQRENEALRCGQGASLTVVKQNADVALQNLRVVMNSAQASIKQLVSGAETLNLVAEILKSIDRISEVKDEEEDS
Sequence of UniProt Q6P1L5 (Q6P1L5 whole entry, looked up): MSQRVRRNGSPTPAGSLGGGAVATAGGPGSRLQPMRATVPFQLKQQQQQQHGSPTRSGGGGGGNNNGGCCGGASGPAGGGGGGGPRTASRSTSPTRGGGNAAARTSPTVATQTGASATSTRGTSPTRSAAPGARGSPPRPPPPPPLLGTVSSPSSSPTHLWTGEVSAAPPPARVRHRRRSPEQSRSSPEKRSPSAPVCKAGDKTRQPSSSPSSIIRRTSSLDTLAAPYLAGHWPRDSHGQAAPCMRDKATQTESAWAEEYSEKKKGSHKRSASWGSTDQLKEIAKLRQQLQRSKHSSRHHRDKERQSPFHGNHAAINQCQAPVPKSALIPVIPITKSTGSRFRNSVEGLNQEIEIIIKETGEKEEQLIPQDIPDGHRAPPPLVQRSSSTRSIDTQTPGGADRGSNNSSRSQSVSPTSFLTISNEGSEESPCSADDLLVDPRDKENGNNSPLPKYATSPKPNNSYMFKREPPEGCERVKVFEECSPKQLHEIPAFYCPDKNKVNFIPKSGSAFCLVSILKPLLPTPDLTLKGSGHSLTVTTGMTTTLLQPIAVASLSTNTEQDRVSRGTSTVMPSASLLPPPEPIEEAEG

| Target | log2 fold change (epoxomicin) | log2 fold change [1] | log2 fold change (rosiglitazone) | log2 fold change [2] | log2 fold change (saracatinib) | log2 fold change (alvocidib) | log2 fold change (defactinib) | log2 fold change [3] | log2 fold change [4] | log2 fold change (volasertib) | log2 fold change [5] | log2 fold change [6] | log2 fold change [7] | log2 fold change [8] | log2 fold change [9] | log2 fold change (sotrastaurin) | log2 fold change (Tubastatin A) | log2 fold change [10] | log2 fold change (rucaparib) | log2 fold change (encorafenib) |
| --- | --- | --- | --- | --- | --- | --- | --- | --- | --- | --- | --- | --- | --- | --- | --- | --- | --- | --- | --- | --- |
| DNAL1 (UniProt Q4LDG9) | 0.082 | 0.103 | -0.683 | -0.256 | -0.081 | -0.121 | -0.14 | 0.062 | -0.13 | – | – | – | – | – | – | – | – | – | – | – |
| ENTR1 (UniProt Q96C92) | – | -0.107 | – | 0.183 | -0.131 | – | 0.022 | -0.039 | -0.486 (active) | 0.167 | -0.03 | -0.03 | – | – | – | – | – | – | – | – |
| EGR1 (UniProt P18146) | 0.489 | -0.241 | 0.08 | – | – | -0.604 | -0.841 (active) | – | 0.041 | 0.085 | 0.113 | -0.147 | 0.158 | 0.228 | -0.56 | -0.481 | 0.129 | – | – | – |
| DENND1A isoform 6 (UniProt Q8TEH3) | – | 0.112 | -0.041 | – | – | – | -0.081 | – | -0.024 | -0.856 (active) | – | – | – | – | – | – | -0.018 | – | – | – |
| EIF2AK1 (UniProt Q9BQI3) | 0.13 | -0.121 | -0.025 | 0.006 | 0.073 | 0.072 | -0.008 | -0.09 | 0.04 | -0.142 | 0.001 | 0.002 | – | 0.034 | -0.082 | 0.095 | 0.128 | – | – | – |
| DCAF4 (UniProt Q8WV16) | 0.041 | – | – | 0.128 | -0.097 | – | – | 0.193 | – | – | – | – | -0.075 | 0.147 | -0.086 | 0.027 | – | 0.03 | -0.346 | 0.103 |
| DDX27 (UniProt Q96GQ7) | -0.184 | -0.009 | – | 0.162 | -0.104 | 0.209 | 0.651 | -0.017 | 0.057 | – | -0.084 | -0.035 | 0.1 | 0.116 | 0.241 | -0.088 | 0.09 | -0.033 | 0.255 | 0.124 |
| FADS1 (UniProt F5GYH4) | – | 0.026 | 0.238 | – | – | – | 0.06 | – | 0.123 | – | – | – | – | – | – | – | 0.123 | – | – | – |
| DDB1 isoform 2 (UniProt Q16531) | -0.287 | – | 0.301 | – | – | – | – | – | – | – | – | – | – | 0.235 | -0.041 | 0.053 | – | 0.141 | -0.067 | -0.041 |
| ELOVL7 (UniProt A1L3X0) | 0.007 | – | – | 0.047 | -0.018 | -0.101 | – | -0.093 | – | – | -0.016 | -0.112 | – | – | – | – | -0.002 | – | – | – |
| FAM117B (UniProt Q6P1L5) | 0.021 | 0.11 | – | -0.072 | -0.004 | -0.117 | -0.494 | -0.223 | -0.341 | – | -0.211 | -0.035 | – | 0.012 | 0.017 | – | 0.084 | -0.054 | -0.013 | -0.092 |
| DHRS13 (UniProt Q6UX07) | – | 0.225 | – | 0.143 | -0.03 | -0.139 | -0.032 | 0.174 | -0.114 | – | -0.135 | 0.024 | 0.139 | -0.077 | 0.098 | -0.17 | 0.105 | 0.157 | 0.188 | 0.021 |
| ERF (UniProt P50548) | 0.068 | – | – | – | – | – | – | – | – | – | 0.033 | 0.069 | – | -0.052 | 0.319 | -0.058 | 0.377 | – | – | – |
| DNM2 isoform 4 (UniProt P50570) | 0.241 | – | 0.038 | 0.027 | -0.126 | -0.072 | – | -0.235 | – | – | 0.017 | -0.088 | -0.125 | -0.01 | -0.252 | -0.024 | – | 0.026 | -0.268 | 0.107 |
| DHPS (UniProt M0R1T2) | – | – | -0.057 | – | – | – | – | – | – | – | – | – | – | – | – | -0.06 | – | – | – | – |
| FAM160A2 isoform 2 (UniProt Q8N612) | -0.177 | 0.052 | -0.046 | 0.287 | -0.066 | -0.016 | -0.002 | -0.064 | 0.128 | – | – | – | -0.048 | 0.06 | -0.258 | – | -0.17 | -0.074 | -0.085 | -0.168 |
